Compound activity (PubChem BioAssay)
Algae TAG accum = increases triacylglycerol in Chlamydomonas reinhardtii. Chlamydomonas reinhardtii TAG, Nile Red fluorescence, 72 h. calls only at 10 µM (by protocol). AID 1159537. 44,000 compounds, 0.84% hits; call rule not given here;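 note: hits raise Nile Red signal meaning more stored TAG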
Active calls of the source: *. Only a selection was taken, and hits are over-represented in it overall.

`COc1ccc(S(=O)(=O)N(CCO)CCO)cc1C(=O)O` gave Algae TAG accum inactive.
For Cc1c(NC(=O)c2ccccc2-c2ccccc2C(=O)O)c(=O)n(-c2ccccc2)n1C the results were Algae TAG accum inactive.
`O=[N+]([O-])c1ccccc1S(=O)(=O)N1CCN(Cc2ccccn2)CC1` gave Algae TAG accum inactive.
Screening O=[N+]([O-])c1ccccc1S(=O)(=O)N1CCN(c2ccc(F)cc2)CC1 returned Algae TAG accum inactive.
`Cc1onc(-c2c(Cl)cccc2Cl)c1C(=O)Nc1cccc([N+](=O)[O-])c1C` gave Algae TAG accum inactive.
CCC(C)c1ccccc1OCCOCCN1CCCC1 (stereo not drawn) was read as Algae TAG accum inactive.
`CCOc1ccc(S(=O)(=O)N(CC(=O)N2CCCC2)c2ccccc2)cc1` gave Algae TAG accum inactive.
c1ccc(CN2CCC(N3CCN(Cc4ccccn4)CC3)CC2)cc1 was read as Algae TAG accum inactive.
For COc1ccc(C(=O)Nc2ccc(F)c(Cl)c2)cc1[N+](=O)[O-] the results were Algae TAG accum inactive.
`Cc1ccc(S(=O)(=O)Nc2ccc(C(=O)CC(=O)Nc3ccccc3)cc2)cc1` gave Algae TAG accum inactive.
O=C(c1ccc(F)cc1)N1CCN(Cc2ccc([N+](=O)[O-])cc2)CC1 was read as Algae TAG accum inactive.
O=C(c1ccc(Cl)cc1Cl)N1CCN(c2ccc(F)cc2)CC1 was read as Algae TAG accum inactive.
O=C(Nc1nc(-c2ccccc2)cs1)c1c(O)c2ccccc2[nH]c1=O was read as Algae TAG accum inactive.
Screening Cc1cc(C)c(NC(=O)COc2ccccc2[N+](=O)[O-])c(C)c1 returned Algae TAG accum active.
Screening COc1cc(Br)cc(/C=C(\C#N)c2nc3ccccc3[nH]2)c1O returned Algae TAG accum inactive.
For COc1cc(CN2CCN(c3cccc(C)c3C)CC2)c([N+](=O)[O-])cc1OC the results were Algae TAG accum inactive.
COc1ccc(N(C)C)cc1 was read as Algae TAG accum inactive.
Screening O=C(NC1CC1)c1cc(C(=O)NC2CC2)cc([N+](=O)[O-])c1 returned Algae TAG accum inactive.
CCN(CC)CC(=O)Nc1ccc(Br)cc1 was read as Algae TAG accum active.
CN1CCN(C2Cc3ccccc3C2)CC1 was read as Algae TAG accum inactive.
`Nc1ncc([N+](=O)[O-])cc1-c1ccccc1` gave Algae TAG accum inactive.
Screening COc1ccc(C)cc1NC(=O)c1c(I)cnn1C returned Algae TAG accum inactive.
For Cc1ccc(C(=O)Nc2ccc(O)c(-c3nc4cc(C)c(C)cc4o3)c2)cc1 the results were Algae TAG accum inactive.
For COc1cccc(C(=O)Nc2cccc(-c3nc4ccccc4[nH]3)c2)c1 the results were Algae TAG accum inactive.
`O=C(Nc1cccnc1)c1ccc(-c2ccc(Cl)cc2)o1` gave Algae TAG accum inactive.
CC(NC(=O)c1ccccc1Br)C1CC2CCC1C2 (stereo not drawn) was read as Algae TAG accum inactive.
COc1cc(NC(=Nc2nc(C)cc(C)n2)NC(=O)c2ccccc2)c(OC)cc1Cl was read as Algae TAG accum inactive.
Screening Cc1cc(C)c(NC(=O)COc2ccccc2C)c(Cl)c1 returned Algae TAG accum inactive.
`O=C(Nc1ccc(F)cc1F)c1ccc(CN2CCOCC2)cc1` gave Algae TAG accum inactive.
For CC1(C)CC(NC(=O)Cc2ccccc2[N+](=O)[O-])CC(C)(C)N1 the results were Algae TAG accum active.
Screening O=S(=O)(c1ccc(F)cc1)n1cccc1 returned Algae TAG accum active.
Screening COc1ccc(N2CCN(C(=O)COc3ccc(Cl)cc3)CC2)cc1 returned Algae TAG accum inactive.
`Cc1ccc(CN2CCC(C(=O)N(CCO)Cc3ccccc3)CC2)cc1` gave Algae TAG accum inactive.
For Cc1cccc(OCCCCN2CCOCC2)c1 the results were Algae TAG accum active.
CCC(C(=O)Nc1cccc(Cl)c1C)c1ccccc1 (stereo not drawn) was read as Algae TAG accum inactive.
Screening CCC(C)c1ccc(OCCCN2CCN(C)CC2)cc1 (stereo not drawn) returned Algae TAG accum active.
`CC1(C)CC(NC(=O)CC(c2ccccc2)c2ccccc2)CC(C)(C)N1` gave Algae TAG accum inactive.
Screening Cc1cccc(OCc2nnc(SCC(=O)NC3CCCCC3)o2)c1 returned Algae TAG accum inactive.
For COc1ccc(-c2nc3cc(NC(=O)c4ccccc4[N+](=O)[O-])ccc3o2)cc1 the results were Algae TAG accum inactive.
Screening O=C(Nc1ccc2nc(-c3ccccn3)c(-c3ccccn3)nc2c1)N1CCCC1 returned Algae TAG accum inactive.
CSc1ccc(CN2CCOCC2)cc1 was read as Algae TAG accum inactive.
Screening O=C(N/C(=C\c1ccco1)C(=O)N1CCCCC1)c1ccc(Br)o1 returned Algae TAG accum inactive.
Screening Cc1ccc(-c2nc3ncccc3o2)cc1NC(=O)c1ccc([N+](=O)[O-])c(C)c1 returned Algae TAG accum inactive.
`COc1ccc(OC)c(NC(=O)c2cc(OC)c(OC)cc2[N+](=O)[O-])c1` gave Algae TAG accum inactive.
`CCc1cccc(C)c1NC(=O)c1ccc(Cl)cc1[N+](=O)[O-]` gave Algae TAG accum inactive.
`COc1ccc(CN2CCN(Cc3ccc([N+](=O)[O-])cc3)CC2)cc1OC` gave Algae TAG accum active.
C=CCc1ccccc1OCC(O)CN1CCC(C)CC1 (stereo not drawn) was read as Algae TAG accum inactive.
`CN1CCC(N(C)Cc2cc(Cl)ccc2O)CC1` gave Algae TAG accum active.
`Cc1ccc(NC(=O)CC(C)C)c(NC(=O)CC(C)C)c1` gave Algae TAG accum active.
O=C(Nc1ccc(Br)cc1F)c1c(F)c(F)c(F)c(F)c1F was read as Algae TAG accum inactive.
For C=CCc1cc(C)ccc1OCCOCCN1CCN(C)CC1 the results were Algae TAG accum inactive.
For CN1CCN(Cc2ccc(-c3ccccc3Cl)o2)CC1 the results were Algae TAG accum active.
NC(=O)c1cc(-c2ccccc2)sc1N was read as Algae TAG accum inactive.
`Cc1cc(Cl)c(OCCOCCN2CCN(C)CC2)c(Br)c1` gave Algae TAG accum active.
For CCc1ccc(CN2CCC(C(=O)N(CC)Cc3ccccc3)CC2)cc1 the results were Algae TAG accum active.
Screening Cn1c(NC(=O)Cc2ccc(Cl)cc2)cc(=O)n(C)c1=O returned Algae TAG accum inactive.
`C=CCc1ccccc1OCCCCN1CCOCC1` gave Algae TAG accum inactive.
`O=[N+]([O-])c1cccc(CN2CCN(C3CC4CCC3C4)CC2)c1` (stereo not drawn) gave Algae TAG accum inactive.
`O=C(NCCCO)Nc1ccc(Cl)c(Cl)c1` gave Algae TAG accum inactive.
`COc1cccc(CN2CCCN(C)CC2)c1` gave Algae TAG accum inactive.
Screening COc1cc(OC)cc(C(=O)N2CCN(C(=O)C(c3ccccc3)c3ccccc3)CC2)c1 returned Algae TAG accum inactive.
Cc1c(NC(=O)c2cc(Br)ccc2Cl)cccc1-c1nc2ccccc2o1 was read as Algae TAG accum inactive.
CN1CCN(C2C3CC4CC(C3)CC2C4)CC1 (stereo not drawn) was read as Algae TAG accum active.
`O=C(Nc1ccccc1)c1cc(S(=O)(=O)N2CCCCC2)ccc1Cl` gave Algae TAG accum inactive.
`CCC(C)c1ccccc1OCCOCCN1CCOCC1` (stereo not drawn) gave Algae TAG accum active.
O=[N+]([O-])c1ccc(N2CCN(Cc3ccncc3)CC2)cc1 was read as Algae TAG accum inactive.
COc1ccc(CN2CCN(Cc3cccc([N+](=O)[O-])c3)CC2)cc1 was read as Algae TAG accum inactive.
COc1cccc(OC)c1C(=O)Nc1ccc([N+](=O)[O-])cc1 was read as Algae TAG accum inactive.
